Measurements taken from PMC10812921, “Transcriptional Coactivator BOB1 (OBF1, OCA-B) Modulates the Specificity of DNA Recognition by the POU-Domain Factors OCT1 and OCT2 in a Monomeric Configuration”.

What was measured:
POU1 (OCT1 POU domain) = POU1 (OCT1 POU domain) (human, UniProt P14859 260-458); assay: EMSA-SELEX-seq; no BOB1; 20 mM Tris-HCl pH 7.6, 140 mM NaCl, 10% glycerol, 0.5 mM EDTA, 0.05% Triton X-100, 0.1 mg/mL BSA, 0.1 mg/mL poly(dI-dC), 5 mM DTT, room temperature, 20 min; high values mean tight binding; details: protein: recombinant; dsDNA, one strand shown
Sequence of POU1 (OCT1 POU domain) (P14859 260-458): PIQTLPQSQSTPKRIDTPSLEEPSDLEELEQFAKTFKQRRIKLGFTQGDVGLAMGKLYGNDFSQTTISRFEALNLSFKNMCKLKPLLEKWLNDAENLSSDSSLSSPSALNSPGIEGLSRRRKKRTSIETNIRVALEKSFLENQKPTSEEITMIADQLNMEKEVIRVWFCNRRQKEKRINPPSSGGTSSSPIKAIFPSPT
Method in brief: (§1)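 Tagged POU-domain proteins were expressed in E. coli BL21, purified under denaturing conditions and renatured. Then 30 ng was mixed with 300 ng of a PCR-amplified double-stranded random 35-nt library, with or without 28 ng coactivator protein, in 20 μL Tris–HCl pH 7.6 binding buffer for 20 min at RT. Complex bands were cut from native 6% PAGE, eluted and PCR-amplified over four rounds, then Illumina-sequenced. Binding preference is the percentage of sequenced 8-mers matching a motif pattern.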

POU2 (OCT2 POU domain) = molecular target: T1, POU2 (OCT2 POU domain) (human, UniProt P09086 175-386); assay: as above; details: protein: recombinant; dsDNA, one strand shown
T1 sequence: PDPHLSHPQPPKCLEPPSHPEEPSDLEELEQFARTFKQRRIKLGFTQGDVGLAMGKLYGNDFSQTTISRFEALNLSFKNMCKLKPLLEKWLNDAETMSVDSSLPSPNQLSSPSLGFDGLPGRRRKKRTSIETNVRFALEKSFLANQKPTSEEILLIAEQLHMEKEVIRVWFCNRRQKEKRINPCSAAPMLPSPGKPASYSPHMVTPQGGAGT
Method in brief: as §1

[1] = molecular target: POU1 (OCT1 POU domain);BOB1 (OBF1, OCA-B) (human;human, UniProt P14859;Q16633 260-458;1-256, |); assay: EMSA-SELEX-seq; with BOB1 (ternary complex band); 20 mM Tris-HCl pH 7.6, 140 mM NaCl, 10% glycerol, 0.5 mM EDTA, 0.05% Triton X-100, 0.1 mg/mL BSA, 0.1 mg/mL poly(dI-dC), 5 mM DTT, room temperature, 20 min; high values mean tight binding; details: protein: recombinant;recombinant; copies: 1;1; dsDNA, one strand shown
Method in brief: as §1

[2] = molecular target: T2, POU2 (OCT2 POU domain);BOB1 (OBF1, OCA-B) (human;human, UniProt P09086;Q16633 175-386;1-256, |); assay: as above; details: protein: recombinant;recombinant; copies: 1;1; dsDNA, one strand shown
T2 sequence 1: T1 sequence
T2 sequence 2: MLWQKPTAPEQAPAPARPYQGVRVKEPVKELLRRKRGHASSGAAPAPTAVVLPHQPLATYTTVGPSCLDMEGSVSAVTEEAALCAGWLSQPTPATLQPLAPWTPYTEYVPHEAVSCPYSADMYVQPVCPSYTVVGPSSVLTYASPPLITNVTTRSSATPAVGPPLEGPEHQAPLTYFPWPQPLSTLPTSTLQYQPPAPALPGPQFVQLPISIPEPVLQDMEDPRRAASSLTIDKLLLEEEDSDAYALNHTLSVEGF
Method in brief: as §1

Row | Sequence | binding signal (POU1 (OCT1 POU domain)) | binding signal (POU2 (OCT2 POU domain)) | binding signal [1] | binding signal [2]
1 | ACATGAAT | 0.151 % of ANNNNAAN 8-mers | 0.179 % of ANNNNAAN 8-mers | 0.0773 % of ANNNNAAN 8-mers | 0.0925 % of ANNNNAAN 8-mers
2 | ATATAAAC | 0.0637 % of ANNNNAAN 8-mers | 0.0719 % of ANNNNAAN 8-mers | 0.055 % of ANNNNAAN 8-mers | 0.0652 % of ANNNNAAN 8-mers
3 | AAAGAAAT | 0.145 % of ANNNNAAN 8-mers | 0.112 % of ANNNNAAN 8-mers | 0.16 % of ANNNNAAN 8-mers | 0.0958 % of ANNNNAAN 8-mers
4 | ACGACAAC | 0.0126 % of ANNNNAAN 8-mers | 0.0132 % of ANNNNAAN 8-mers | 0.0133 % of ANNNNAAN 8-mers | 0.0149 % of ANNNNAAN 8-mers
5 | ATGGTAAT | 1.27 % of ANNNNAAN 8-mers | 1.28 % of ANNNNAAN 8-mers | 0.202 % of ANNNNAAN 8-mers | 0.219 % of ANNNNAAN 8-mers
6 | AGATGAAC | 0.0286 % of ANNNNAAN 8-mers | 0.0363 % of ANNNNAAN 8-mers | 0.0207 % of ANNNNAAN 8-mers | 0.0256 % of ANNNNAAN 8-mers
7 | ATATTAAG | 0.196 % of ANNNNAAN 8-mers | 0.214 % of ANNNNAAN 8-mers | 0.0882 % of ANNNNAAN 8-mers | 0.117 % of ANNNNAAN 8-mers
8 | AAAATAAA | 0.153 % of ANNNNAAN 8-mers | 0.16 % of ANNNNAAN 8-mers | 0.148 % of ANNNNAAN 8-mers | 0.105 % of ANNNNAAN 8-mers
9 | ATGTGAAC | 0.0374 % of ANNNNAAN 8-mers | 0.0386 % of ANNNNAAN 8-mers | 0.0367 % of ANNNNAAN 8-mers | 0.0388 % of ANNNNAAN 8-mers
10 | AAGTGAAG | 0.0381 % of ANNNNAAN 8-mers | 0.0409 % of ANNNNAAN 8-mers | 0.0386 % of ANNNNAAN 8-mers | 0.0454 % of ANNNNAAN 8-mers
11 | ATAAAAAA | 0.0995 % of ANNNNAAN 8-mers | 0.1 % of ANNNNAAN 8-mers | 0.0823 % of ANNNNAAN 8-mers | 0.0801 % of ANNNNAAN 8-mers
12 | ATTCCAAC | 0.0339 % of ANNNNAAN 8-mers | 0.0432 % of ANNNNAAN 8-mers | 0.0269 % of ANNNNAAN 8-mers | 0.0223 % of ANNNNAAN 8-mers
13 | AGTATAAC | 0.0278 % of ANNNNAAN 8-mers | 0.0328 % of ANNNNAAN 8-mers | 0.0226 % of ANNNNAAN 8-mers | 0.0248 % of ANNNNAAN 8-mers
14 | AGTAGAAA | 0.0511 % of ANNNNAAN 8-mers | 0.0708 % of ANNNNAAN 8-mers | 0.0464 % of ANNNNAAN 8-mers | 0.052 % of ANNNNAAN 8-mers
15 | AACCGAAC | 0.013 % of ANNNNAAN 8-mers | 0.0173 % of ANNNNAAN 8-mers | 0.0117 % of ANNNNAAN 8-mers | 0.0198 % of ANNNNAAN 8-mers
16 | AAAAGAAC | 0.0351 % of ANNNNAAN 8-mers | 0.0443 % of ANNNNAAN 8-mers | 0.0468 % of ANNNNAAN 8-mers | 0.0338 % of ANNNNAAN 8-mers
17 | AGTTGAAC | 0.0259 % of ANNNNAAN 8-mers | 0.0253 % of ANNNNAAN 8-mers | 0.0258 % of ANNNNAAN 8-mers | 0.0338 % of ANNNNAAN 8-mers
18 | AAGTTAAC | 0.0347 % of ANNNNAAN 8-mers | 0.038 % of ANNNNAAN 8-mers | 0.0355 % of ANNNNAAN 8-mers | 0.0355 % of ANNNNAAN 8-mers
19 | ATCCAAAC | 0.0233 % of ANNNNAAN 8-mers | 0.0178 % of ANNNNAAN 8-mers | 0.0343 % of ANNNNAAN 8-mers | 0.0264 % of ANNNNAAN 8-mers
20 | AGGACAAT | 0.042 % of ANNNNAAN 8-mers | 0.0345 % of ANNNNAAN 8-mers | 0.0496 % of ANNNNAAN 8-mers | 0.0421 % of ANNNNAAN 8-mers
21 | AAGGCAAG | 0.0328 % of ANNNNAAN 8-mers | 0.038 % of ANNNNAAN 8-mers | 0.0328 % of ANNNNAAN 8-mers | 0.0256 % of ANNNNAAN 8-mers
22 | AATCAAAG | 0.0854 % of ANNNNAAN 8-mers | 0.0857 % of ANNNNAAN 8-mers | 0.122 % of ANNNNAAN 8-mers | 0.0916 % of ANNNNAAN 8-mers
23 | ATGCCAAG | 0.0305 % of ANNNNAAN 8-mers | 0.0357 % of ANNNNAAN 8-mers | 0.025 % of ANNNNAAN 8-mers | 0.0248 % of ANNNNAAN 8-mers
